Compound activity (PubChem)
CCT chaperon mod – cytosolic chaperonin activity modulation; purified chaperonin ATPase assay, HTRF ADP detection, 30 min; activity change, % (no concentration beside the values), hits read low; 360,000 compounds, 0.3% hits; AID 651819; in the data active means activity change below about -30%
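We incubate TRiC, 40 or 20 nM final, with library compounds at 76 uM and 10 uM ATP for 30 min at 37 °C. ADP formed is detected with Transcreener HTRF reagents after 30 min at room temperature.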
G9a inh – G9a (human) methyltransferase inhibition; Q96KQ7; 350,000 compounds, 8.8% hits; Potency, µM (doses to about 102 µM), usual class: inhibitors; G9a H3K9 monomethylation, AlphaScreen, 2 h; further: nearly all actives have a fitted effect of over 75% in size
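G9a (20 nM) was preincubated 15 min with compound, then reacted 2 h at room temperature with 500 nM biotin-H3K9 peptide and 20 µM SAM. Monomethyl-H3K9 detected by AlphaScreen using anti-H3K9me1 antibody.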
PLK1 PBD block – blocks phosphopeptide binding to human PLK1 polo-box domain; Potency, µM, actives largely listed as inhibitors; AID 720504; 360,000 compounds, 2.8% hits; Plk1 PBD binding of FITC phosphopeptide, fluorescence polarization; further: series mostly up to about 57 µM; nearly all actives have a fitted effect of over 65% in size
Target sequence (P53350 whole entry, looked up, the tested form may be a part): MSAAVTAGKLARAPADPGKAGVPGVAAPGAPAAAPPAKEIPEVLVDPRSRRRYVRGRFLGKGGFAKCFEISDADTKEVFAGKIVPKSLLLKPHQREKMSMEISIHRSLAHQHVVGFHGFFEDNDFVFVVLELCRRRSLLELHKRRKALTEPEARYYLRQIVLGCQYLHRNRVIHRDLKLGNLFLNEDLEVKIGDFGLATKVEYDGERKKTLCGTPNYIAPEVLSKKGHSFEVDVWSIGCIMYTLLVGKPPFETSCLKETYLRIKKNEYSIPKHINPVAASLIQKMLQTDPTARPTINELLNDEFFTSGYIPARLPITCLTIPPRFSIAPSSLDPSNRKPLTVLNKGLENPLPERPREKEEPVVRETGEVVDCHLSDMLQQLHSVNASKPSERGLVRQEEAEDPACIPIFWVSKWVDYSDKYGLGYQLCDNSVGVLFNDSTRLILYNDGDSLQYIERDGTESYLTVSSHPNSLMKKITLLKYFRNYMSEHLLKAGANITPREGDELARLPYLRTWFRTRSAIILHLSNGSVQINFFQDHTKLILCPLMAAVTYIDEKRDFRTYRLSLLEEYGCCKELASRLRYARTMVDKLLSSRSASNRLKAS
Sfp PPTase inh – Sfp phosphopantetheinyl transferase inhibition; Q9F4F7; Biochemical Sfp PPTase activity, qHTS; Potency, µM, actives largely listed as inhibitors; 310,000 compounds, 3.5% hits; AID 1490;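 further: the enzyme is Sfp with the accession as filed and its product quenches rhodamine fluorescence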
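Reaction rates are the 30-min fluorescence difference (ex 525, em 598 nm) in wells containing 15 nM Sfp, 5 uM rhodamine-CoA and 12.5 uM BHQ-2-YbbR at pH 7.6 with 10 mM MgCl2.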
VDR inhibitor – vitamin D3 receptor (human) inhibition. P11473. 400,000 compounds, 0.93% hits. VDR-SRC2-3 peptide fluorescence polarization, 2 h. Potency, µM, actives largely listed as inhibitors
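VDR–SRC2-3 interaction, FP format. Cmpds 23 nl via pintool, brief spin, 2 h ambient incubation.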
Mm-Cpn inhibitor – blocks the Methanococcus maripaludis chaperonin Mm-Cpn; 330,000 compounds, 0.031% hits; purified Mm-Cpn ATPase, ADP Transcreener TR-FRET; Potency, µM (doses to about 76.9 µM), hits mostly inhibitors; further: nearly all actives have a fitted effect of over 80% in size
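Reaction buffer contained 30 mM Tris pH 7.4, 100 mM KCl, 5 mM MgCl2 and 1 mM DTT. Mm-CPN (25 nM final) hydrolysed 10 uM ATP over 30 min at 37°C; ADP was read by HTRF.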
Large screens that a line does not name were inactive; ! = not active in a repeat. A selection: hits, their analogues and other compounds. The true share with any hit is near 10%. Unless noted, the call rests on the fitted dose curve; in most records, active means well fitted curve in the direction sought with a large enough effect; inconclusive means small, poorly fitted or top-dose-only effect, or another doubt; inactive means no such curve, though single readings can be large; an effect the other way counts as inactive or inconclusive.

C=CC[n+]1c(-c2ccc(OC)cc2)csc1NNC(=O)Nc1ccccc1	G9a inh 14.1µM, Sfp PPTase inh 50.1µM
CCC(Sc1ncccc1C(=O)O)C(=O)N1CCCC1 (configuration not stated)	G9a inh inconclusive, Sfp PPTase inh 11µM
CCN1CCN(CC(O)COc2ccc(C(C)=O)cc2)CC1 (configuration not stated)	G9a inh 50µM
Cc1ccc(OCCCC(=O)N2CCOCC2)cc1	PLK1 PBD block 12µM
O=P(O)(O)C(O)(Cn1ccnc1)P(=O)(O)O	none (no result: CCT chaperon mod, PLK1 PBD block, Mm-Cpn inhibitor)
NC(=NCc1ccc(Cl)cc1Cl)NC(=O)c1nc(Cl)c(N)nc1N	Sfp PPTase inh 25µM (no result: CCT chaperon mod, PLK1 PBD block, Mm-Cpn inhibitor)
CCCOc1ccc(-c2cc(C(F)(F)F)c(C#N)c(SCCC(=O)O)n2)cc1	none (no result: CCT chaperon mod, PLK1 PBD block, Sfp PPTase inh, Mm-Cpn inhibitor)
CCCN(CCC)CCCNC(=O)Cn1ncc2c3ccccc3n(Cc3ccccc3F)c2c1=O	none (no result: CCT chaperon mod, PLK1 PBD block, Sfp PPTase inh, Mm-Cpn inhibitor)
Cc1ccc(-c2cc(NC(=O)c3ccccc3Cl)on2)cc1	none (no result: CCT chaperon mod, PLK1 PBD block, Sfp PPTase inh, Mm-Cpn inhibitor)
CCc1nnc(NC(=O)c2sc3nc4c(cc3c2N)CCCCC4)s1	none
Cc1ccccc1C(=O)NC1(C(F)(F)F)C(=O)Nc2c1c(=O)[nH]c(=O)n2CCc1ccccc1 (configuration not stated)	none (no result: CCT chaperon mod, PLK1 PBD block, Sfp PPTase inh, Mm-Cpn inhibitor)
Cc1cccc(NC(=O)Cc2coc3ccc4ccccc4c23)n1	G9a inh inconclusive, Sfp PPTase inh 56µM
COC(=O)c1sc2nc(SCC(=O)N(C)c3ccccc3)n(N)c(=O)c2c1C	G9a inh 25.1µM, Sfp PPTase inh inconclusive
Cc1cccc(CN2CCCC(C(=O)N3CCCCC3)C2)c1 (configuration not stated)	G9a inh 25µM, Sfp PPTase inh inconclusive
CCCC(c1nnnn1CCOC)N1CCN(c2nc3ccccc3s2)CC1 (configuration not stated)	PLK1 PBD block 5.3µM, Sfp PPTase inh inconclusive, VDR inhibitor inconclusive
CCN1CCN(C(=S)NC(=O)c2cccs2)CC1	G9a inh 50.1µM
Cc1nc(NS(=O)(=O)c2ccccc2C)c2c3c(sc2n1)CCC3	G9a inh 45µM
CC(NC(=O)C(=O)Nc1c2c(nn1-c1ccccc1)CSC2)c1ccccc1 (configuration not stated)	none (no result: CCT chaperon mod, PLK1 PBD block, Sfp PPTase inh, Mm-Cpn inhibitor)
O=C(O)c1cccc2c(/C=N/Nc3ccccn3)c[nH]c12	Sfp PPTase inh 50µM (no result: G9a inh)
COc1ccc(COC(=O)N/N=C2/C[C@@H](O)[C@@H](O)[C@@H]3[C@@H]4C(=O)N(C5CCCCC5)C(=O)[C@H]4CC[C@H]23)cc1	none (no result: CCT chaperon mod, G9a inh, PLK1 PBD block, VDR inhibitor, Mm-Cpn inhibitor)
Cc1cc(C)cc(OCCCn2c(-c3ccc(Cl)cc3)nc3ccccc3c2=O)c1	none (no result: CCT chaperon mod, PLK1 PBD block, Sfp PPTase inh, Mm-Cpn inhibitor)
COc1cccc(CNC(=O)CC(c2ccc(C)cc2)N2Cc3ccccc3C2=O)c1 (configuration not stated)	none (no result: CCT chaperon mod, PLK1 PBD block, Sfp PPTase inh, Mm-Cpn inhibitor)
O=C(O)c1ccc(Nc2nc(-c3cc4ccccc4oc3=O)cs2)cc1O	G9a inh 40µM, PLK1 PBD block 24µM, Sfp PPTase inh 35µM
COC(=O)c1cc(-c2ccccc2)sc1N	G9a inh 4.5µM, PLK1 PBD block 21µM, Sfp PPTase inh 40µM, VDR inhibitor inconclusive
CC(Sc1nc(N2CCOCC2)c2c(c1C#N)CC(C)(C)OC2)C(=O)Nc1ccccc1 (configuration not stated)	G9a inh 5.62µM
Cc1ccc(C(=O)N[C@@H](C)CN2C3=NC[C@H](C(C)C)N3C[C@H]2Cc2ccc(O)cc2)cc1Br	G9a inh inconclusive, PLK1 PBD block 27µM, Sfp PPTase inh 40µM (no result: Mm-Cpn inhibitor)
c1coc(CNc2nc(-c3ccncc3)cs2)c1	none
CCC1CCCCN1Cc1ccc(OC)c(C)c1 (configuration not stated)	G9a inh 50.1µM
CCOC(=O)c1[nH]c2ccc(OC)cc2c1NC(=S)N1CCN(c2ccccc2OC)CC1	G9a inh 79µM
COc1cccc(CCNC(=O)c2ccc(Cn3c(SCc4ccccc4)nc4cccnc43)cc2)c1	G9a inh inconclusive (no result: CCT chaperon mod, PLK1 PBD block, Sfp PPTase inh, Mm-Cpn inhibitor)
COc1cc(/C=N/n2c(-c3ccccc3)n[nH]c2=S)ccc1O	G9a inh 2.2µM
CCN1CCN(Cc2c(C(=O)N/N=C(\C)c3ccc(Cl)c(Cl)c3)nnn2-c2nonc2N)CC1	G9a inh 44.7µM (no result: CCT chaperon mod, PLK1 PBD block, VDR inhibitor)
CN1CCN(C(=S)NC(=O)/C=C/c2ccccc2Cl)CC1	G9a inh 45µM
O=C(NCC(c1cccs1)S(=O)(=O)c1cccs1)c1c(F)cccc1F (configuration not stated)	none (no result: CCT chaperon mod, PLK1 PBD block, Sfp PPTase inh, Mm-Cpn inhibitor)
COC(=O)[C@@H](O)CC[C@@H](C)Cc1c(OC)c(OC)c(C)c(OC)c1OC	none (no result: CCT chaperon mod, G9a inh, PLK1 PBD block, Mm-Cpn inhibitor)
CSCC[C@H](NC(=O)[C@@H]1Cc2ccccc2CN1)C(=O)NC1CCCCC1	G9a inh 25.1µM
O=C1COc2ccc(C(=O)NC3CC3)cc2N1	none
O=c1c(O)c(-c2cccs2)oc2ccc(Cl)cc12	none
CC(C)C(=O)NC(CC(=O)O)c1ccccc1 (configuration not stated)	none
COc1ccc(OC)c(NC(=S)NCc2ccc(S(N)(=O)=O)cc2)c1	G9a inh 44.7µM, PLK1 PBD block inconclusive
Cc1ccc(C2CC(=O)C=C(NCc3ccccc3)C2)cc1 (configuration not stated)	none
O=C1N=C(O)CN1/N=C\c1ccc(-c2ccc([N+](=O)[O-])cc2)o1	none (no result: CCT chaperon mod, PLK1 PBD block, Mm-Cpn inhibitor)
Cc1cccc(C)c1OCC(=O)NCC1(N(C)C)CCCCC1	none (no result: CCT chaperon mod, PLK1 PBD block, Sfp PPTase inh, Mm-Cpn inhibitor)
Cn1c(SCC(=O)c2ccc3c(c2)OCCO3)nnc1C(F)(F)F	G9a inh 56µM
